Measured values as given in PubChem BioAssay (NCI).
Compounds without any hit were thinned out: in the full panel of roughly 83,000, 20% have a hit.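 Each cell line was grown in a 96-well plate and treated with one concentration of compound for 48 hours. Values below 10 were considered active.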 Values without a mark were called inactive. The source made the active and inactive calls.

Key:
Experiment in all cases: NCI-60 one-dose screen, 48 h (100 = growth as untreated, 0 = no growth, -100 = all killed)
Conditions in all cases: 10 µM unless noted
SK-MEL-2 melanoma = test system: SK-MEL-2 melanoma
EKVX NSCLC = test system: EKVX NSCLC
SN12C renal = test system: SN12C renal
UO-31 renal = test system: UO-31 renal
TK-10 renal = test system: TK-10 renal
ACHN renal = test system: ACHN renal
A498 renal = test system: A498 renal
CCRF-CEM leukemia = test system: CCRF-CEM leukemia
MOLT-4 leukemia = test system: MOLT-4 leukemia
SR leukemia = test system: SR leukemia
RPMI-8226 leukemia = test system: RPMI-8226 leukemia
OVCAR-8 ovarian = test system: OVCAR-8 ovarian
OVCAR-5 ovarian = test system: OVCAR-5 ovarian
OVCAR-4 ovarian = test system: OVCAR-4 ovarian
SK-OV-3 ovarian = test system: SK-OV-3 ovarian
IGROV1 ovarian = test system: IGROV1 ovarian
OVCAR-3 ovarian = test system: OVCAR-3 ovarian
HS 578T breast = test system: HS 578T breast
NCI/ADR-RES ovarian = test system: NCI/ADR-RES ovarian
T-47D breast = test system: T-47D breast

SMILES | growth (SK-MEL-2 melanoma) | growth (EKVX NSCLC) | growth (SN12C renal) | growth (UO-31 renal) | growth (TK-10 renal) | growth (ACHN renal) | growth (A498 renal) | growth (CCRF-CEM leukemia) | growth (MOLT-4 leukemia) | growth (SR leukemia) | growth (RPMI-8226 leukemia) | growth (OVCAR-8 ovarian) | growth (OVCAR-5 ovarian) | growth (OVCAR-4 ovarian) | growth (SK-OV-3 ovarian) | growth (IGROV1 ovarian) | growth (OVCAR-3 ovarian) | growth (HS 578T breast) | growth (NCI/ADR-RES ovarian) | growth (T-47D breast)
Cc1ccc(SC2c3ccc(C)cc3Oc3nc(N)c(C#N)c(N)c32)cc1 (stereo not given) | 65.3% | 59.8% | 79.9% | 48.5% | 69.3% | 68.1% | 106% | 7.82% (active) | 7.29% (active) | -11.8% (active) | 12.8% | 95% | 121% | 74.8% | 102% | 25.9% | 55.2% | 96.2% | 92.1% | 16.8%
C1=CC2=CC=C3C=CC=C4C(c5nc6c7ccccc7c7ccccc7c6[nH]5)=CC(=C1)C2C34 (stereo not given) | 123% | 93.5% | 94.6% | 62.8% | 127% | 89.6% | 63.7% | 89.7% | 73.3% | 76.3% | 89.5% | 97.7% | 115% | 119% | 93.9% | 86.8% | 93.4% | 93.9% | 92.9% | 60%
CCCCOc1nc2ccc(C)cc2cc1/C=C/C(=O)/C=C/c1ccc2c(c1)OCO2 | 69.6% | 102% | 89.2% | 75% | 113% | 103% | 106% | 75.9% | 81.5% | 42.9% | 5.04% (active) | 38.7% | 131% | 95.4% | 106% | 90.3% | 74.6% | 101% | 91.7% | 62.7%
COc1ccc2nc(-c3ccc(OC)c(OC)c3)cc(-c3nnc(SCC(=O)Nc4ccc(/C(C)=N\O)cc4)n3-c3ccccc3)c2c1 | 80.7% | 88.8% | 80.7% | 54.2% | 65.9% | 75.5% | 77.9% | 40% | 33.8% | 54.7% | 47.7% | 72.4% | 102% | 95.5% | 101% | 28.1% | 87.8% | 72.2% | 77.2% | 45.8%
CCC1S/C(=N\N=C(/C)c2ccc[nH]2)N(c2ccccc2)C1=O (stereo not given) | 124% | 116% | 116% | 43% | 83.5% | 102% | 112% | -86.5% (active) | -50% (active) | 32.5% | 57.5% | 90.2% | 99.3% | 104% | 123% | -48.7% (active) | 89.7% | 124% | 85.2% | 122%
C=C(C)[C@@H]1CC[C@]2(C(=O)N3CCN(C)CC3)CC[C@]3(C)[C@H](CC[C@@H]4[C@@]5(C)C/C(=C/c6ccco6)C(=O)C(C)(C)[C@@H]5CC[C@]43C)[C@@H]12 | 83.7% | 68.2% | 64.9% | 60.5% | 98.8% | 74.7% | 97.5% | 50.1% | 28.6% | -21.9% (active) | 33.7% | 70.7% | 83.2% | 71.7% | 71.3% | 90.1% | 88.1% | 66.4% | 69.8% | 72.7%
CCN1CCN(Cc2ccc(NC(=O)c3cccc(C#Cc4cccc5[nH]nc(N)c45)c3)cc2C(F)(F)F)CC1 | -70.1% (active) | -46.4% (active) | -35.4% (active) | -92.3% (active) | -94.4% (active) | -81.1% (active) | -63.5% (active) | -16.2% (active) | -31.2% (active) | -49.2% (active) | -36.9% (active) | -69.9% (active) | -20% (active) | -2.48% (active) | -13.5% (active) | -60.3% (active) | -62.8% (active) | -19.9% (active) | -35% (active) | -32% (active)
O=C(NCc1ccccc1)c1ccc2c(c1)NC(=O)[C@@H]1CCCN21 | 99% | 101% | 105% | 90.9% | 93.8% | 98.7% | 70.3% | 116% | 113% | 106% | 105% | 106% | 100% | 112% | 111% | 104% | 101% | 90.7% | 98.3% | 108%
CC(C)(C)c1ccc(O)c(Cc2cc(C(C)(C)C)ccc2O)c1 | 80% | 78.5% | 87.5% | 85.7% | 94.2% | 106% | 87.3% | 0.931% (active) | 64.6% | 24.5% | 47.7% | 90.3% | 120% | 95.6% | 102% | 101% | 103% | 93.3% | 100% | 78.6%
Cc1c(Cl)cccc1NC(=O)c1sc2nc3c(cc2c1N)CCCCC3 | 48.5% | 42.2% | 44.9% | 55.2% | 65.6% | 62.5% | -3.71% (active) | 9.59% (active) | 14.4% | 12.8% | 22.2% | 31.5% | 58.3% | 59.2% | 47.8% | 54.9% | -3.42% (active) | 38% | 19.7% | 44%
C=CCn1c(SCC(=O)Nc2ccc(C(=O)/C=C/c3cc(OC)c(OC)c(OC)c3)cc2)nnc1-c1ccccc1 | 101% | 95.8% | 93.1% | 78.3% | 108% | 103% | 87.5% | 57.1% | 76.9% | 32.5% | 5.73% (active) | 86.8% | 128% | 111% | 110% | 86.9% | 82.3% | 102% | 102% | 78.8%
C=C1C(=O)O[C@H]2[C@H]1CC/C(COC(=O)/C=C/c1cccnc1)=C\CC[C@@]1(C)O[C@@H]21 | 75.2% | 43.4% | 16.8% | 24.9% | 25.1% | -11.4% (active) | 92.4% | -7.32% (active) | 8.45% (active) | 6.38% (active) | 2.83% (active) | 40.6% | 59.1% | 32.4% | 80.2% | 36.7% | -6.31% (active) | 62.8% | 54.5% | 23%
CC(C)(C)c1ccc2oc(=O)n(SC(Cl)(Cl)Cl)c2c1 | 93.9% | 92.2% | 102% | 94.9% | 92.4% | 106% | 109% | 83.5% | 77.2% | 92.3% | 102% | 111% | 105% | 106% | 102% | 111% | 106% | 119% | 100% | 93.4%
O=C(Nc1cccc(-c2cccc(F)c2)c1)C1CCN(Cc2cccc3cccnc23)CC1 | 63.1% | 68.4% | 74.2% | 35.8% | 60.1% | 65.5% | 55.3% | 57.2% | 17.6% | -32.7% (active) | 19% | 72% | 82.9% | 51.6% | 68.3% | 62.7% | 60.8% | 60.9% | 73% | 29%
COc1cc2nc3c(=O)n(CCN(C)C)cnn3c(=O)c2cc1OC | 101% | 95.7% | 104% | 89.6% | 103% | 105% | 92.7% | 146% | 104% | 105% | 121% | 111% | 99% | 101% | 104% | 100% | 103% | 92.8% | 98.3% | 112%
N#CC1(C#N)C2=C(CCCC2)NC(c2c(F)cccc2Cl)C1(C#N)C#N (stereo not given) | 37.6% | 71.1% | 72.1% | 70% | 99.8% | 84% | 51.3% | 36.1% | 43.5% | 30.1% | 43.4% | 86.9% | 87.7% | 66.9% | 79.7% | 83.3% | 20.3% | 43.4% | 76.6% | 79.7%
